# Measurements taken from publication PMC4336329 (PLoS ONE, 2015).
# In all, about 310,000 compounds went through this assay and about 14,000 (4.5%) showed an effect of 50% or more. Effects have a minus sign here. This excerpt belongs to a sample that is enriched for strong results.
# Biological target: human ether-à-go-go-related gene (hERG) potassium channel (human, UniProt Q12809)
# Assay: primary screen, population patch clamp on CHO cells stably expressing hERG; higher = less effect of the substance
# 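Note: peak tail current of the secondary pulse compared with the same well before compound.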
# human ether-à-go-go-related gene (hERG) potassium channel, sequence (Q12809 whole entry, looked up): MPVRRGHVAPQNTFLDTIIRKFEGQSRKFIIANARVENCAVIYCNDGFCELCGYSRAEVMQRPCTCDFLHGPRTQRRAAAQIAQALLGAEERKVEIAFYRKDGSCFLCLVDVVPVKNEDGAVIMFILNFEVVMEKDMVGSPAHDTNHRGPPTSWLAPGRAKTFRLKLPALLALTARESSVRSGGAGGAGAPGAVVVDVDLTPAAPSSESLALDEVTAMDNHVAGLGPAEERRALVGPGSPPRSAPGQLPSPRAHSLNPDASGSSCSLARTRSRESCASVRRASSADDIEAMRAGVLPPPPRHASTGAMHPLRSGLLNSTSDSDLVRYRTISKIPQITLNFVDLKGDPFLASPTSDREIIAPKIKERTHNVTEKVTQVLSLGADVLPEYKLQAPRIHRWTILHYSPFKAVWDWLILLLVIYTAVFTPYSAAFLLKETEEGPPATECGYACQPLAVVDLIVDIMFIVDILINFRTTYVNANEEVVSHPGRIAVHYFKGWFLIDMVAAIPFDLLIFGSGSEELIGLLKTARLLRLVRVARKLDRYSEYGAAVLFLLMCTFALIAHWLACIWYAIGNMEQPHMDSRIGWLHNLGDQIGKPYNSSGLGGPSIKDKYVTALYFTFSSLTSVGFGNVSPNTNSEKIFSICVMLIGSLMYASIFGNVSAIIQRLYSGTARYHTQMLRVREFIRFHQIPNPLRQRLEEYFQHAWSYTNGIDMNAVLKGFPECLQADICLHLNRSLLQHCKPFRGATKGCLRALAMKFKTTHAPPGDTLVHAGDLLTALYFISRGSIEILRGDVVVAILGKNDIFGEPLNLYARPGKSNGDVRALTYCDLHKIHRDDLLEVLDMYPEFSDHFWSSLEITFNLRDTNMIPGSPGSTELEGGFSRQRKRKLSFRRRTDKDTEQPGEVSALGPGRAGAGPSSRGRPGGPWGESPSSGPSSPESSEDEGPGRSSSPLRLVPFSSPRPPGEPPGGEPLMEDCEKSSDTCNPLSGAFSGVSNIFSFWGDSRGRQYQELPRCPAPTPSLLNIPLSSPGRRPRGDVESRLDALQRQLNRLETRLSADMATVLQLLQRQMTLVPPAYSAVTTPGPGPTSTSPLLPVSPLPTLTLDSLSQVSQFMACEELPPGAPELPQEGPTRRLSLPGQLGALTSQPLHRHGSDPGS
row,SMILES,"hERG current change (%, negative = inhibition) at 10uM [%]"
1,C=CCn1c(COc2ccc(Cl)cc2)nnc1SCC(=O)Nc1ccc(S(N)(=O)=O)cc1,-9.02
2,Nc1nc2ccccc2n1CCOc1ccc(Br)cc1,-61.2
3,CC1(C)Cc2c(sc3c2c(=N)n(Cc2ccco2)c(=O)n3Cc2ccccc2)CO1,-12.5
4,Cc1oc2cc(O)ccc2c(=O)c1Oc1ccccc1,-10.2
5,N#Cc1ccc(OCC(O)CN2CCN(c3ncc(C(F)(F)F)cc3Cl)CC2)cc1 (centres unmarked),-74.6
6,CS(=O)(=O)Nc1ccc(C(=O)NC2CCCCC2)cc1,-0.845
7,C=CCCN(Cc1ccccc1)S(=O)(=O)c1ccccc1Br,3.42
8,CCCN(CCC)CC(O)Cn1c2ccccc2c2ccccc21 (centres unmarked),-32.1
9,COc1ccccc1NC(=O)CCS(=O)(=O)c1ccc2c(c1)NC(=O)C(C)S2 (centres unmarked),-4.76
10,CCCCNC(=O)C1c2ccccc2C(=O)N(c2ccc(OC)cc2)C1c1ccc(OC)cc1 (centres unmarked),-18.6
11,CCn1cc(SCC(=O)N2CCc3ccccc32)c2ccccc21,-1.74
12,CCOc1cc2sc(N3CCC(C(=O)NCCCN4CCCC4=O)CC3)nc2cc1Br,-60.5
13,CCn1cc(CN2CCC(n3nccc3NC(=O)CCc3ccccc3)CC2)cn1,2.28
14,Cc1cccn2c(=O)c3cc(C#N)c(=NC(=O)c4ccccc4)n(Cc4ccco4)c3nc12,-40.3
15,CCCCCCCC(=O)N1c2ccccc2NC(=O)C1CC(=O)Nc1ccc(C(=O)O)cc1 (centres unmarked),13.6
16,Cc1ccccc1-c1nc(CN2CCC(C(=O)NCCCN3CCCC3)CC2)c(C)o1,14.4
17,CN(C)S(=O)(=O)c1ccc(NC(=O)CN2CCN(c3ccccn3)CC2)cc1,13.9
18,COc1ccc(N2CCN(c3ccnc4cc(Cl)ccc34)CC2)cc1,-36.5
19,Cc1ccc(Nc2nc(N)c([N+](=O)[O-])c(N3CCOCC3)n2)cc1C,-13.9
20,COCCNc1nc(N)c([N+](=O)[O-])c(NC2CCCCC2)n1,4.56
21,CCCOC(=O)c1ccc(Cl)c(NC(=O)c2ccc(-c3ccccc3)cc2)c1,-5.63
22,N#Cc1ccc(CSc2nnc(-c3cccs3)n2-c2ccccc2)cc1,-72.7
23,CCOc1ccc(CN2CCN(c3ncnc4scc(-c5ccccc5)c34)CC2)cc1,-75.3
24,CCn1c(-c2cc(-c3ccc(C)cc3)nc3ccccc23)n[nH]c1=S,11.4
25,Cc1nc2ccc(Cl)cc2c(-c2ccccc2)c1C(=O)N(C)C.Cl,-5.56
26,CCN(CC)CCCn1c2c(c(SCC(=O)Nc3nc(C)cs3)nc1=O)CCC2,-42.6
27,CN(C)CCNc1ncnc2ccccc12.Cl,7.66

row,SMILES,"hERG current change (%, negative = inhibition) at 10uM [%]"
1,CCC(CC)C(=O)N1CCN(Cc2nc3ccccc3c(=O)[nH]2)CC1,-11.3
2,CCCn1c2ccccc2c2cnn(CC(=O)NC(C)CC)c(=O)c21 (centres unmarked),7.84
3,Cc1ccc(-n2cccn2)c([C@@H]2C[C@H]3CN(C)C(=O)[C@]34CCCN24)c1,-61.1
4,Cc1ccc(OCc2nnc(SCC(=O)c3ccccc3)n2Cc2ccco2)cc1,-47.1
5,O=C(CN1C(=O)c2ccccc2C1=O)NCCOc1ccccc1,-2.09
6,O=C(COc1cccc2c1CCN(Cc1ccccc1F)C2=O)N1CCCCC1,-43.4
7,Cc1ccc(C(=O)N2CCN(C34CC5CC(CC(C5)C3)C4)CC2)o1,-29.4
8,CCCOc1ccc(N2C(=O)CC(SCc3nc4ccccc4[nH]3)C2=O)cc1 (centres unmarked),-41.2
9,COC(=O)c1cccc([N+](=O)[O-])c1CN1CCCC(C(N)=O)C1 (centres unmarked),18.4
10,Cc1ccc(-c2c(NC(=O)c3ccco3)oc3ccccc3c2=O)cc1,10.1
11,Cc1ccc(-c2nc(C#N)c(N3CCC(C(N)=O)CC3)o2)cc1,-23.7
12,Cc1cc(C)cc(SCc2noc(C(=O)NC(C)C)c2C(=O)O)c1,33.6
13,COc1ccc(C(=O)CN2CCN(S(=O)(=O)c3cccc([N+](=O)[O-])c3)CC2)cc1,-112
14,CCOC(=O)C1CCN(S(=O)(=O)c2c(C)[nH]c(=O)[nH]c2=O)CC1,-0.439
15,C/C(=N\NC(=O)c1nnn(-c2nonc2N)c1CN1CCCCCC1)c1ccc(Br)cc1,24.6
16,Cc1ccc(NS(=O)(=O)c2ccc(-c3ccc(=O)[nH]n3)o2)cc1N(C)C,1.5
17,CCN1CCN(c2nc(N)c([N+](=O)[O-])c(Nc3ccc(C)c(C)c3)n2)CC1,-6.91
18,COc1cc(CCC(=O)N2CCN(c3ccc([N+](=O)[O-])cc3)CC2)cc(OC)c1OC,-78.4
19,CCC(C(=O)Nc1ccncc1)c1ccccc1 (centres unmarked),0.0329
20,COc1ccc(-c2coc3c(CN4CCCCC4C)c(O)ccc3c2=O)cc1 (centres unmarked),-39.4
21,Cc1ccc(C(C)C)c(OCC(=O)Nc2ccc(Cl)cn2)c1,-8.82
22,Cc1ccc(CNC(=O)CN2C(=O)COc3ccc(C)cc32)cc1,-5.06
23,Cc1ccc(CN2C(=O)CCC2C(=O)NCc2ccc3c(c2)OCO3)cc1 (centres unmarked),-17.4
24,CC(C)COc1ccc(CNC(=S)Nc2ccccc2)cc1Cl,8.6
25,CC(C)CNS(=O)(=O)c1ccc(CCC(=O)N2CCN(Cc3ccc4c(c3)OCO4)CC2)cc1,-54.4
26,COc1ccc2nc(SCC(=O)NCCc3ccccc3)[nH]c2c1,-21.6
